A selection: hits, their analogues and other compounds. The true share with any hit is near 19%.
IL1B secr inh = inhibitors of inflammasome signaling (IL-1 beta secretion). hit rate 4.7% among 360,000. THP-1 LPS/ATP IL-1B secretion, AlphaLISA, 16 h; active compounds read low. activity change, % at 57.5 µM; in the data active = activity change below about -50%; inconclusive = mostly about -30% to -49%
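THP-1 cells pretreated 1 hr with compounds (up to 57.5 uM final), then stimulated with LPS (250 ng/mL final) plus ATP (1.25 mM final); secreted IL-1B measured by AlphaLISA after 16 hr, decreased signal indicating inhibition.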
ELG1 DNA repair = inhibitors of ELG1-dependent DNA repair in HEK293T cells. HEK293T ELG1-luciferase reporter, luminescence, 16 h; DNA damage induced by 5-fluorouridine. Potency, µM (doses to about 46.1 µM), for the others: at the highest dose activity change, negative = inhibition, most hits filed as inhibitors. hit rate 2.3% among 330,000. AID 504467; also: potency is read from the fitted curve at half-maximal effect; nearly all actives have a fitted effect of over 55% in size
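Cells (2,000 per well) received 5-fluorouridine plus test compound or DMSO and were incubated 16 hr at 37 °C, 5% CO2. Luciferase activity was read by luminescence 30 min after ONE-Glo addition; signal suppression marked inhibition of damage-induced ELG1 function.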
HT1080-NT tox = kills 2HG-producing HT-1080-NT fibrosarcoma cells | HT-1080-NT fibrosarcoma viability, CellTiter-Glo ATP luminescence, 48 h | Potency, µM (top dose mostly 46.1 µM), for inactives: at the top dose activity, negative = less viability, hits mostly cytotoxic | hit rate 1.6% among 360,000 | AID 686970;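 also: NT is the 2HG producing partner of a matched IDH1 knockdown line; potency is read from the fitted curve at half-maximal effect; 0% = DMSO-treated cells and -100% = media-only wells without cells; nearly all actives have a fitted effect of over 55% in size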
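Fibrosarcoma NT cells, 750 per well in 5% FBS RPMI, were exposed to compound for 48 hours. Viability: CellTiter-Glo luminescence.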
HT1080 IDH1KD tx = HT-1080 IDH1 knockdown cell toxicity (counter line). HT-1080 IDH1 knockdown viability, ATP luminescence, 48 h. AID 686971. Potency, µM (titrated, usually from 46.1 µM), for inactives: at the top dose activity, negative = toxicity, actives largely listed as cytotoxic. hit rate 2% among 360,000;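 also: potency is read from the fitted curve at half-maximal effect; 0% = DMSO wells and -100% = cell-free medium wells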
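Assay cells: HT-1080 with IDH1 knockdown, 750 per well, RPMI/5% FBS. Exposure: 48 h at 37 °C following 2 h pre-incubation. Read: CellTiter-Glo luminescence; fitted concentration-response, curve class assigned.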
DT40 TDP1 CPT = DT40-hTDP1 cell growth loss with CPT | chicken DT40 Tdp1-/-;hTDP1 cells + 20 nM CPT, ATP luminescence, 48 h | AID 686979 | Potency, µM (doses to about 46.2 µM), inactives show top-dose activity change, negative = growth inhibition, actives largely listed as inhibitors | hit rate 12% among 420,000; also: potency is read from the fitted curve at half-maximal effect; nearly all actives have a fitted effect of over 55% in size
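Cell growth measured by CellTiter-Glo luminescence after a minimum 48 h, 37 C compound exposure with 20 nM CPT in Tdp1-knockout DT40 cells stably expressing hTDP1, seeded 400/well; qHTS titration format.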
DT40 TDP1 no CPT = qHTS for Inhibitors of human tyrosyl-DNA phosphodiesterase 1 (TDP1): qHTS in cells in absence of CPT | DT40 Tdp1-/- hTDP1 cells, no CPT, ATP luminescence, 48 h | Potency, µM (series often up to 46.2 µM), without a hit: at the highest dose activity change, negative = growth inhibition, usual class: inhibitors | hit rate 15% among 420,000 | AID 686978, 2013; also: potency is read from the fitted curve at half-maximal effect; nearly all actives have a fitted effect of over 55% in size
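Growth kinetics read by CellTiter-Glo luminescence after ≥48 hr at 37 °C. Cells: DT40 Tdp1-/- stably carrying human TDP1, 400 per well, compound exposure in the absence of CPT (DMSO vehicle).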
Starred values were filed as active, the others as inactive. Unless noted, calls follow the shape of the dose curve; as a rule, active = well fitted curve in the direction sought with a large enough effect; inconclusive = small, poorly fitted or top-dose-only effect, or another doubt; inactive = no such curve, though single readings can be large; an effect the other way counts as inactive or inconclusive. Unless noted, % is scaled to controls: 0 for no effect and ±100 for the full control effect.

For CCC[n+]1c(/C=C/c2c(OC)cc(OC)cc2OC)ccc2ccccc21 the results were DT40 TDP1 CPT 0.112µM* and DT40 TDP1 no CPT 0.0891µM*.
For COc1ccc(C(C)=O)c(OCC(=O)NCCC2=CCCCC2)c1 the results were IL1B secr inh 0.6, HT1080-NT tox 9.2%, HT1080 IDH1KD tx -0.9%, DT40 TDP1 CPT -75.3% and DT40 TDP1 no CPT 0.581µM*.
Screening CCN(CC)S(=O)(=O)c1cc(C(=O)Nc2nncs2)c(Cl)cc1Cl returned IL1B secr inh -84.0*, ELG1 DNA repair inconclusive, HT1080-NT tox inconclusive, HT1080 IDH1KD tx inconclusive, DT40 TDP1 CPT -4.9% and DT40 TDP1 no CPT -4.2%.
Screening CN(C)c1ccc(C(=O)N2CCN(c3cc(C(F)(F)F)nc4ccccc34)CC2)cc1 returned IL1B secr inh -54.6*, ELG1 DNA repair inconclusive, HT1080-NT tox -6.8%, HT1080 IDH1KD tx -14.6%, DT40 TDP1 CPT inconclusive and DT40 TDP1 no CPT inconclusive.
Screening O=C1C(Cl)=C(Nc2cccc(O)c2)C(=O)N1Cc1ccccc1 returned IL1B secr inh -98.2*, ELG1 DNA repair -8.2%, HT1080-NT tox inconclusive, HT1080 IDH1KD tx inconclusive, DT40 TDP1 CPT 23.1µM* and DT40 TDP1 no CPT inconclusive.
O=C(O)CSc1ncnc2nc[nH]c12 was read as IL1B secr inh 10.0, ELG1 DNA repair -2.6%, HT1080-NT tox -0.4%, HT1080 IDH1KD tx -11.3%, DT40 TDP1 CPT -6.7% and DT40 TDP1 no CPT -9.5%.
For O=C1c2ccccc2C(c2nnnn2Cc2ccccc2)N1CCc1c[nH]c2ccccc12 (stereo unspecified) the results were IL1B secr inh -4.3, HT1080-NT tox inconclusive, HT1080 IDH1KD tx inconclusive, DT40 TDP1 CPT inconclusive and DT40 TDP1 no CPT inconclusive.
CC(C)CC1NC(=O)c2cc(Cl)ccc2-n2c1nc1ccc(F)cc1c2=O (stereo unspecified) was read as ELG1 DNA repair 7.6%.
For CC1CCN(C(=O)C2CCN(S(=O)(=O)c3cc(Cl)ccc3Cl)CC2)CC1 the results were IL1B secr inh -66.1*, ELG1 DNA repair inconclusive, HT1080-NT tox 3.1%, HT1080 IDH1KD tx -0.9%, DT40 TDP1 CPT inconclusive and DT40 TDP1 no CPT 20.6µM*.
Screening O=C(NCCn1cc(SCc2ccc(F)cc2)c2ccccc21)c1ccccc1F returned IL1B secr inh inconclusive, ELG1 DNA repair inconclusive, HT1080-NT tox inconclusive, HT1080 IDH1KD tx inconclusive, DT40 TDP1 CPT inconclusive and DT40 TDP1 no CPT 16.4µM*.
Screening COc1cc(C(=O)NCc2nnc(SCC(=O)Nc3nccs3)o2)cc(OC)c1OC returned IL1B secr inh 36.3, ELG1 DNA repair -5.3%, HT1080-NT tox 19.4%, HT1080 IDH1KD tx 15.4%, DT40 TDP1 CPT 13.5% and DT40 TDP1 no CPT -0.5%.
For COc1ccc(/C=C/C(=O)Nc2ccc(-c3nnc4n3CCCCC4)cc2)c(OC)c1 the results were IL1B secr inh -53.1*, ELG1 DNA repair 23.1µM*, HT1080-NT tox -13.9%, HT1080 IDH1KD tx -23.6%, DT40 TDP1 CPT 9.2µM* and DT40 TDP1 no CPT 2.31µM*.
Screening Cc1ccc(C)c2[nH]c(=O)c(CN(CCN3CCCC3)C(=O)Nc3cccc(Cl)c3)cc12 returned IL1B secr inh inconclusive, ELG1 DNA repair 14.6µM*, HT1080-NT tox inconclusive, HT1080 IDH1KD tx inconclusive, DT40 TDP1 CPT 23.1µM* and DT40 TDP1 no CPT 18.4µM*.
For O=C(N/N=C/c1ccc2cccc(OCc3ccccc3)c2n1)c1ccc(Br)cc1 the results were IL1B secr inh 158.5, ELG1 DNA repair 16.4µM*, HT1080-NT tox -29.5%, HT1080 IDH1KD tx inconclusive, DT40 TDP1 CPT 16.4µM* and DT40 TDP1 no CPT inconclusive.
For COC(=O)c1c(NC(=O)COC(=O)c2ccc(O)cc2)sc2c1CCCCC2 the results were IL1B secr inh -79.5*, ELG1 DNA repair inconclusive, HT1080-NT tox 2.2%, HT1080 IDH1KD tx -5.6%, DT40 TDP1 CPT inconclusive and DT40 TDP1 no CPT 29.1µM*.
`COc1ccc(NC(=O)N2CCN(c3cccc(C(F)(F)F)c3)CC2)cc1OC` gave IL1B secr inh 0.0, ELG1 DNA repair inconclusive, HT1080-NT tox -1.1%, HT1080 IDH1KD tx -3.8%, DT40 TDP1 CPT inconclusive and DT40 TDP1 no CPT 11.6µM*.
For CCOc1ccc(CCNC(=O)c2cc(=O)[nH]c3ccc(S(=O)(=O)N4CCCCC4)cc23)cc1OCC the results were DT40 TDP1 CPT -1.2% and DT40 TDP1 no CPT -4.9%.
Screening Cc1ccc(S(=O)(=O)N2CCCCC2)cc1C(=O)OC(C)C(=O)NCC1CCCCC1 (stereo unspecified) returned IL1B secr inh -24.2, ELG1 DNA repair 2.4%, HT1080-NT tox 0.1%, HT1080 IDH1KD tx -14.2%, DT40 TDP1 CPT inconclusive and DT40 TDP1 no CPT 18.4µM*.
O=C(NC1CCCC1)N[C@@H]1C=C[C@@H](CC(=O)N2CCOCC2)O[C@@H]1CO was read as IL1B secr inh 5.3, HT1080-NT tox 23.6%, HT1080 IDH1KD tx 20.3%, DT40 TDP1 CPT inconclusive and DT40 TDP1 no CPT 5.2%.
For COC(=O)[C@]12CCCCC=C1N(CCC1=CCCCC1)C(=O)[C@H](CC(=O)N1CCCCC1)C2 the results were IL1B secr inh -5.5, HT1080-NT tox -18.0%, HT1080 IDH1KD tx -24.6%, DT40 TDP1 CPT 18.4µM* and DT40 TDP1 no CPT 23.1µM*.
For O=C(NCCc1ccccc1)C1CCC(Cn2c(=O)c3ccccc3n(Cc3cccc(F)c3)c2=O)CC1 (stereo unspecified) the results were IL1B secr inh 15.6, ELG1 DNA repair -8.5%, HT1080-NT tox 6.9%, HT1080 IDH1KD tx 5.6%, DT40 TDP1 CPT inconclusive and DT40 TDP1 no CPT inconclusive.
COC(=O)CSc1nc2cc3c(cc2cc1C#N)OCO3 was read as IL1B secr inh -2.9, ELG1 DNA repair inconclusive, HT1080-NT tox -2.5%, HT1080 IDH1KD tx -16.3%, DT40 TDP1 CPT -15.4% and DT40 TDP1 no CPT -11.6%.
Screening O=C(/C=C/c1cccc(O)c1)c1cccnc1 returned IL1B secr inh -5.7, ELG1 DNA repair 10.9%, HT1080-NT tox inconclusive, HT1080 IDH1KD tx inconclusive, DT40 TDP1 CPT 8.2µM* and DT40 TDP1 no CPT 23.1µM*.
